In PubChem BioAssay (NCI):
About 83,000 compounds went through this panel and 20% of them were active in at least one assay; those are over-represented in the sample as a whole.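 Plates (96-well) were seeded with cells, treated with compound at one concentration, and incubated for 48 hours before percent growth was determined.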 Unmarked numbers belong to inactive results. Calls of active or inactive are those of the source. How the source made its calls: active means growth percent below 10; inactive means the rest.

Experiments:
Experiment in all cases: NCI-60 one-dose screen, 48 h (100 = growth as untreated, 0 = no growth, -100 = all killed)
Conditions in all cases: 10 µM unless noted
NCI-H23 lung = test system: NCI-H23 lung
NCI-H226 lung = test system: NCI-H226 lung
NCI-H322M lung = test system: NCI-H322M lung
HOP-62 NSCLC = test system: HOP-62 NSCLC
NCI-H460 lung = test system: NCI-H460 lung
HOP-92 NSCLC = test system: HOP-92 NSCLC
NCI-H522 lung = test system: NCI-H522 lung
A549/ATCC NSCLC = test system: A549/ATCC NSCLC
786-0 renal = test system: 786-0 renal
COLO 205 colon = test system: COLO 205 colon
DU-145 prostate = test system: DU-145 prostate
MALME-3M melanoma = test system: MALME-3M melanoma
MDA-MB-231 breast = test system: MDA-MB-231 breast
RXF 393 renal = test system: RXF 393 renal
SF-268 CNS = test system: SF-268 CNS
SF-295 CNS = test system: SF-295 CNS
SF-539 CNS = test system: SF-539 CNS
UACC-257 melanoma = test system: UACC-257 melanoma
M14 melanoma = test system: M14 melanoma

Row | SMILES | growth (NCI-H23 lung) | growth (NCI-H226 lung) [%] | growth (NCI-H322M lung) [%] | growth (HOP-62 NSCLC) [%] | growth (NCI-H460 lung) [%] | growth (HOP-92 NSCLC) [%] | growth (NCI-H522 lung) | growth (A549/ATCC NSCLC) [%] | growth (786-0 renal) | growth (COLO 205 colon) | growth (DU-145 prostate) [%] | growth (MALME-3M melanoma) | growth (MDA-MB-231 breast) | growth (RXF 393 renal) | growth (SF-268 CNS) | growth (SF-295 CNS) [%] | growth (SF-539 CNS) | growth (UACC-257 melanoma) | growth (M14 melanoma)
1 | COc1cc(/C=C\c2cc(OC)c(OC)c(OC)c2)cc(NC(=O)/C=C/c2cc(OC)c(OC)c(OC)c2)c1OC | 27.8% | 66.6 | 66.8 | 63.7 | 55.7 | 45 | 23.3% | 60.8 | 51.6% | 38.2% | 78 | 48.7% | 51.3% | 28.7% | 72.6% | 32.6 | 56.4% | 68.4% | 37.9%
2 | OC(c1ccc(F)c(C(F)(F)F)c1)c1cnccc1NC1CCCCC1 (centres undefined) | 51.7% | 78.1 | 89.5 | 85.8 | 69.5 | 40.2 | 67.1% | 69.9 | 63.6% | -60.8% (active) | 90.2 | 71.8% | 55.2% | 68.6% | 79.6% | 74.1 | 85.4% | 87.4% | 77.8%
3 | COc1cc(/C=C2\COc3ccc(-c4ccccc4)cc3C2=O)cc(OC)c1 | 70.1% | 87.4 | 85.9 | 113 | 66.7 | 70.3 | 39.2% | 72 | 89.3% | 107% | 85.8 | 101% | 95.5% | 66.1% | 82.3% | 68.9 | 100% | 70.9% | 91.9%
4 | NS(=O)(=O)c1ccc(CCN2C(=O)C3C(C2=O)C2(Cl)C(Cl)=C(Cl)C3(Cl)C2(Cl)Cl)cc1 (centres undefined) | 92.9% | 101 | 104 | 104 | 104 | 47.6 | 91% | 101 | 95.3% | 108% | 96.5 | 90.5% | 92.9% | 109% | 102% | 94 | 92.5% | 110% | 94.5%
5 | O=C1Nc2ccccc2/C1=C\c1c(-c2ccccc2)nc2ccccn12 | 8.45% (active) | 57.6 | 70.1 | 41.3 | 24.3 | 66.6 | 22.3% | 47.1 | 58.7% | 31% | 63.5 | 43.6% | 59.2% | 26.8% | 51.2% | 24 | 49.6% | 87.6% | 3.79% (active)
6 | Cc1nc2ccc(Cl)cn2c1-c1nnc(SCc2ccc([N+](=O)[O-])cc2)o1 | 55.9% | 56.4 | 63.6 | 49.6 | 49.5 | 48.3 | 45.8% | 66.8 | 62.5% | 105% | 67.9 | 31.6% | 41.4% | -5.38% (active) | 46.1% | 74.6 | 20.8% | 61.3% | 70.3%
7 | CCN1C(=O)N(CC)C2Nn3c(s/c(=C\c4ccc(OC)cc4)c3=O)=NC21 (centres undefined) | 76.3% | 85.1 | 82.6 | 55.8 | 32.2 | 75.4 | 12.2% | 50.7 | 34.6% | 31.7% | 67.3 | 54.1% | 61.4% | 56.2% | 63.1% | 44.1 | 42.9% | 45% | 39.8%
8 | CCNc1nc2ccc(Nc3ccnc4cc(Cl)ccc34)cc2[nH]1 | 89.6% | 94.8 | 97.5 | 94.7 | 85.9 | 61 | 98.3% | 90.8 | 72.2% | 61.2% | 97 | 119% | 84.7% | 68.5% | 88.4% | 87.3 | 85.6% | 97.9% | 91.9%
9 | C/C=C(\C)C(=O)NC1=CC[C@@]2(C)C(=CCC3C2CC[C@@]2(C)C3CC[C@@H]2C(C)N(C)C)C1=O (some centres undefined) | 39.2% | 89.6 | 36.9 | 46.4 | 17.4 | 40.6 | 77.9% | 60.8 | 44.2% | -8.4% (active) | 64.6 | -42.9% (active) | 34.8% | 10.7% | 10.4% | 31.7 | -49% (active) | 2.46% (active) | -32.1% (active)
10 | CCOC(=O)CC1CSC(N/N=C/c2ccc(-n3cccn3)cc2)=N1 (centres undefined) | 101% | 95 | 104 | 105 | 107 | 99.3 | 99.1% | 93.1 | 108% | 126% | 108 | 113% | 101% | 105% | 103% | 107 | 107% | 96.2% | 107%
11 | CCCN1[C@@H]2CC[C@H]1/C(=C\c1ccc(OC)c(OC)c1)C(=O)/C2=C/c1ccc(OC)c(OC)c1 | 23.8% | 67.3 | 46.7 | 68.2 | 39.6 | 39.8 | 47.8% | 49.3 | 63.8% | 51.4% | 59.7 | 83.9% | 56.3% | 58.3% | 59.2% | 30.9 | 59.4% | 42.1% | 43.1%
12 | Cc1cc(Cl)nc(N(CCNc2ccnc3cc(Cl)ccc23)Cc2ccccn2)n1 | 56.2% | 79.5 | 63.6 | 72.5 | 50.9 | 38 | 54.1% | 63.3 | 38.7% | 57.5% | 73 | 100% | 57.2% | 59.1% | 83.4% | 80.4 | 6.88% (active) | 68.1% | 62.5%
13 | COc1ccc(-c2cnc3c(-c4cccc5cnccc45)cnn3c2)cc1 | 74.5% | 29.3 | 68.3 | 55.1 | 23.4 | 63 | 48.3% | 39.8 | 29.4% | 67.8% | 69.9 | 45% | 37.8% | 48.7% | 92.7% | 62.5 | 2.09% (active) | 88.7% | 74.5%
14 | C=C(C)[C@@H]1CC[C@]2(C(=O)N[C@@H](Cc3ccccc3)C(=O)OC)CC[C@]3(C)[C@H](CC[C@@H]4[C@@]5(C)CCC(=O)C(C)(C)[C@@H]5CC[C@]43C)[C@@H]12 | 86.7% | 94.6 | 93.4 | 94 | 81.3 | 57.6 | 79.7% | 79 | 85.8% | 94.5% | 92.7 | 102% | 102% | 101% | 78% | 78.8 | 93.7% | 104% | 87.8%
15 | O=C1CC(=O)OC(c2ccc([N+](=O)[O-])cc2)O1 | 43.6% | 34.8 | 51.7 | 26.5 | 35.6 | 36.9 | -65.5% (active) | 33.6 | -73.8% (active) | -31% (active) | 13.9 | -36.6% (active) | -3.22% (active) | -91% (active) | 4.85% (active) | 70.3 | -69.9% (active) | -23.6% (active) | -64.4% (active)
16 | N#C/C(=C\c1c(-c2ccccc2)[nH]c2ccccc12)C(=O)c1ccc(Cl)cc1 | 36.9% | 69 | 61.8 | 41.4 | 18.2 | 55.2 | 35.3% | 48.8 | 44.6% | 41.6% | 28.3 | 37.2% | 49.9% | 29.2% | 51.4% | 32.1 | -39.7% (active) | 68.2% | 41%
